An excerpt weighted towards active compounds, which were near 21% of everything screened.
D3 antag – blocks the human D3 dopamine receptor | P35462 | D3R cells, DiscoveRx beta-arrestin luminescence, antagonist mode; hits give low values | max response, negative = inhibition, % | hit rate 2.5% among 360,000; in the data active = max response below about -50%; inconclusive = no clear call, values can overlap the other calls
Target sequence (P35462 whole entry, looked up): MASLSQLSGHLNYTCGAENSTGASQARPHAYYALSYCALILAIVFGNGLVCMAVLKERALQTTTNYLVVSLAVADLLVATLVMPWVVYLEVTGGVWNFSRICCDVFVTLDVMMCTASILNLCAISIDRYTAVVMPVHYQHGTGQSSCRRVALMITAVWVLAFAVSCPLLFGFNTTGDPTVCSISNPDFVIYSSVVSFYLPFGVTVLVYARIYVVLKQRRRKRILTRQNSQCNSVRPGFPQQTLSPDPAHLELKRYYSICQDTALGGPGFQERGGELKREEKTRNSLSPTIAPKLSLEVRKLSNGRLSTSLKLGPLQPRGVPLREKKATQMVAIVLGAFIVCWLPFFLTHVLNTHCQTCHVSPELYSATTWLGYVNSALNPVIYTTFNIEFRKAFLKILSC
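Cells plated overnight at 1500 cells/well, then exposed to library compounds with dopamine controls for 90 minutes at 37 degrees C. DiscoveRx reagent added for 30–60 minutes at room temperature; luminescence read, quantitative HTS format.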
IL-1B inflam inh – inhibitors of inflammasome signaling (IL-1 beta secretion); THP-1 LPS/ATP IL-1B secretion, AlphaLISA, 16 h; hits give low values; activity change, % at 57.5 µM; hit rate 4.7% among 360,000; in the data active = activity change below about -50%; inconclusive = mostly about -30% to -49%
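THP-1 cells pretreated 1 hr with compounds (up to 57.5 uM final), then stimulated with LPS (250 ng/mL final) plus ATP (1.25 mM final); secreted IL-1B measured by AlphaLISA after 16 hr, decreased signal indicating inhibition.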
DRD3 agonist – D3 dopamine receptor (human) agonism | P35462 | D3R DiscoveRx beta-arrestin cells, luminescence, 90 min | max activation, % | hit rate 0.58% among 410,000; in the data active = max activation above about 30%
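Agonist-mode cell screen: cells plated at 1500/well and incubated overnight at 37 °C, then exposed to library compounds for 90 min at 37 °C. Detection reagent was added for 30–60 min at room temperature, and luminescence was read.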
ClpP mod – qHTS Assay for Activators of ClpP | ATP-dependent Clp protease proteolytic subunit (Bacillus subtilis (strain 168)), P80244 | purified B. subtilis ClpP, FRET peptide cleavage, 20 min | Potency, µM (top dose mostly 57.5 µM) | hit rate 1.9% among 340,000; active = well fitted falling curve with a large enough effect; inconclusive = small, poorly fitted or top-dose-only effect; inactive = no such curve, though single readings can be large or run the other way; also: the source files actives as falling curves though it sought activators and does not explain the sign; nearly all actives have a fitted effect of over 65% in size
Target sequence (P80244 whole entry, looked up): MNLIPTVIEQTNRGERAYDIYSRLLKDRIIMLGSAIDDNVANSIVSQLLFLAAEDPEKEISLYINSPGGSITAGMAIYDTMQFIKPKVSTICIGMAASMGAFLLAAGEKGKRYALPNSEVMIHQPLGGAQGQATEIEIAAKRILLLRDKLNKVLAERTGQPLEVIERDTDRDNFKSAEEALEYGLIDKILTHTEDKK
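ClpP 10 microg/mL final, pH 8 Tris/KCl buffer with BSA, glycerol, Tween-20; compound pinned in; FRET-FV substrate; RT 20 min; Ex320/Em430; ΔFRET vs ADEP 5.8 microM, DMSO, no enzyme.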
DT40 TDP1 CPT – DT40-hTDP1 cell growth loss with CPT; hit rate 12% among 420,000; chicken DT40 Tdp1-/-;hTDP1 cells + 20 nM CPT, ATP luminescence, 48 h; Potency, µM (highest dose often 46.2 µM), actives largely listed as inhibitors; also: nearly all actives have a fitted effect of over 55% in size
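Chicken DT40 Tdp1-/- cells complemented with human TDP1, 400 cells/well, exposed to compounds plus 20 nM camptothecin for at least 48 h at 37 C; viability read as ATP content by CellTiter-Glo luminescence.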
DT40 TDP1 no CPT – qHTS for Inhibitors of human tyrosyl-DNA phosphodiesterase 1 (TDP1): qHTS in cells in absence of CPT | Potency, µM (titrated, usually from 46.2 µM), hits mostly inhibitors | DT40 Tdp1-/- hTDP1 cells, no CPT, ATP luminescence, 48 h | AID 686978, 2013 | hit rate 15% among 420,000; also: nearly all actives have a fitted effect of over 55% in size
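Camptothecin absent (DMSO only). Human TDP1-complemented DT40 knockout cells, 400 cells/well, 37 °C for minimum 48 hr; ATP measured via CellTiter-Glo, 30 min dark incubation, luminescence.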
Hits are given with their value; i = inactive; ? = inconclusive; nt = no result given. Unless noted, calls follow the shape of the dose curve; as a rule, active = well fitted inhibition curve with a large enough effect; inconclusive = small, poorly fitted or top-dose-only effect; inactive = flat fitted curve, though single readings scatter.

SMILES	D3 antag	IL-1B inflam inh	DRD3 agonist	ClpP mod	DT40 TDP1 CPT	DT40 TDP1 no CPT
CCN(CC)c1ccc(N=Cc2c(O)n(Cc3ccccc3)c(=O)[nH]c2=O)cc1	i	i	i	i	16µM	9.2µM
O=C(CNS(=O)(=O)c1ccc(Br)s1)N1CCC2(CC1)OCCO2	-55	i	i	i	i	i
CCCOc1ccc(C(=O)NC(=S)N2C[C@H]3C[C@H](C2)c2cccc(=O)n2C3)cc1	i	i	i	i	i	i
c1ccc2c(c1)CNCc1cnnn1-2	i	i	i	i	i	i
COc1cccc(CNCCc2ccccc2)c1OC	i	i	i	nt	i	i
CCCSc1nc2ccccc2c(=O)n1-c1ccccc1OC	nt	nt	i	i	?	21µM
O=C1CN=C(c2ccc[nH]2)c2cc(Cl)ccc2N1	i	i	i	i	0.16µM	0.033µM
C[n+]1ccc(-c2ccccc2)c2ccccc21	i	i	i	i	2.3µM	2.6µM
CN1CCN(c2ccc([N+](=O)[O-])c(NCc3ccco3)c2)CC1	-75	i	i	?	i	?
COc1cc(NC(=O)c2cccc3c(-c4cccnc4)coc23)cc(OC)c1OC	i	-78	i	i	3.7µM	3.3µM
Cc1nccc2c1[nH]c1ccc(Br)cc12	i	i	i	i	?	23µM
NC(CCP(=O)(O)O)C(=O)O (stereo unspecified)	nt	nt	nt	nt	?	i
COc1ccc(C2NCc3ccccc3-n3cccc32)cc1 (stereo unspecified)	i	?	i	i	?	?
Cc1cc(C)cc(OCC(=O)Nc2ccc(-c3nc4ccccc4s3)cc2)c1	nt	nt	i	i	10.3µM	9.2µM
O=C(c1ccc2c(c1)OCO2)C1CCCN(Cc2c(F)cccc2Cl)C1 (stereo unspecified)	?	i	i	i	i	?
O=[N+]([O-])c1cccc(CCl)c1	-116.9	i	i	i	?	i
c1ccc(CN2CCNCC2)cc1	nt	nt	i	nt	i	i
CCOc1cc2c(cc1OCC)-n1cccc1C(c1ccc(C)cc1C)NC2 (stereo unspecified)	i	-90	i	nt	?	?
COc1ccc(-c2nn(CCC#N)cc2C(=O)Nc2ccccc2Br)cc1[N+](=O)[O-]	i	i	i	nt	i	?
c1ccc(NC2=Nc3ccccc3CC2)cc1	i	i	i	i	i	?
CCCCc1nc2ccccc2c(=O)n1-c1cccc(OC)c1	nt	nt	i	i	16µM	18µM
CC(=O)OC1CC(OC2C(O)CC(OC3C(O)CC(OC4CCC5(C)C(CCC6C5CCC5(C)C(C7=CC(=O)OC7)CCC65O)C4)OC3C)OC2C)OC(C)C1OC1OC(CO)C(O)C(O)C1O (stereo unspecified)	i	-71	i	i	0.58µM	0.41µM
COc1cccc(OC)c1C(=O)Nc1nc(N)n(-c2ccccc2)n1	i	i	i	i	i	i
C[C@]12CC[C@H]3[C@@H](CCC4=CC(=O)CC[C@@]43O)[C@@H]1CCC2=O	i	i	i	i	i	i
CC(=O)N1CCC2(CC1)CC(=O)c1cc(OCC(=O)N3CCC4(CC3)OCCO4)ccc1O2	i	i	i	i	i	i
SMILES	D3 antag	IL-1B inflam inh	DRD3 agonist	ClpP mod	DT40 TDP1 CPT	DT40 TDP1 no CPT
CCc1cccc(NC(=O)c2ccc(NC(=O)N3CCSc4ncccc43)cc2)c1	nt	nt	i	?	21µM	16µM
O=c1[nH]c(=O)n(-c2ccccc2)c(O)c1/C=C1/C(c2ccccc2)=Nc2ccccc21	i	i	i	i	2.1µM	2.3µM
Nc1nc(N)nc(NC2CC2)n1	nt	nt	i	nt	i	i
O=c1[nH]c2ccccc2c(=O)n1-c1ccc(Cl)c(Cl)c1	nt	nt	i	i	?	i
CCN(CC)c1ccc2c(cc1=O)[C@@H](NC)CCc1cc(OC)c(OC)c(OC)c1-2	?	i	i	nt	1.2µM	1.2µM
CCN(C[C@H]1N[C@@](CC)(C(=O)OC)[C@H]2C(=O)N(Cc3ccccc3)C(=O)[C@@H]12)S(=O)(=O)c1ccc(OC)cc1	i	i	i	i	23µM	?
CCN(CC)P(c1n(C)cc[n+]1C)N(CC)CC	i	i	i	i	?	23.1µM
COc1ccc2ccccc2c1CNCCc1ccccc1	i	-54.6	i	i	23.1µM	?
CN(C)c1ccc(/C=C2/C(=O)NC(=O)N(Cc3ccco3)C2=O)cc1	i	i	i	i	i	i
CC(C)n1c(O)c(C2c3cc(Cl)ccc3Oc3[nH]c(=O)n(C(C)C)c(=O)c32)c(=O)[nH]c1=O (stereo unspecified)	i	-99.2	i	nt	2.91µM	2.91µM
CC(C)CCn1c(N)c(C(=O)OCC2CCCO2)c2nc3ccccc3nc21 (stereo unspecified)	i	i	i	i	?	?
Cc1nc2c(c(=O)[nH]1)C(c1ccccc1Cl)c1c(c3ccccc3oc1=O)O2 (stereo unspecified)	i	i	i	i	i	?
CCCc1nc2ccccc2c(=O)n1-c1ccc(OC)cc1	?	i	i	i	?	23µM
COc1cc(CN2CCCC(C(=O)c3sccc3C)C2)cc(OC)c1O (stereo unspecified)	i	i	i	i	?	?
C=CCc1ccccc1OCCn1c(C2CC(=O)N(Cc3ccc(F)cc3)C2)nc2ccccc21 (stereo unspecified)	nt	nt	i	i	16.4µM	?
CCN1C(=O)/C(=C/c2ccc(N(CC)CC)cc2OC)C(=O)NC1=S	i	-55.0	i	i	?	i
Cc1cccc(N2CCN(C(=O)CCS(=O)(=O)c3ccc4c(c3)oc(=O)n4C)CC2)c1C	i	i	i	i	?	?
CNc1ccccc1C(=O)O	nt	nt	nt	nt	i	i
CC(Cc1ccccc1)[n+]1cc(/N=C(\N)[O-])on1 (stereo unspecified)	i	i	i	i	i	i
COC(=O)C1=C(c2ccc(Cl)c(C(F)(F)F)c2)C[C@@H]2CC[C@H]1N2C(=O)NCCCOC(C)C	?	i	i	i	25.9µM	13µM
C[C@@H]1CN([C@H](C)CO)C(=O)c2cc(/C=C/c3ccccc3)cnc2O[C@H]1CN(C)C(=O)NC1CCCCC1	i	?	i	i	?	?
COc1ccc(CNC(=O)c2sc(=O)n(Cc3ccc(C)cc3)c2C)cc1OC	i	i	i	i	?	16µM
C[C@]12C[C@@H](O)[C@H](O)CC1=CCC1C2CC[C@@]2(C)C1CC[C@@H]2O (stereo partly specified)	i	i	i	nt	i	i

Assay outcomes from PubChem BioAssay.
